TRHR ag: qHTS for Small Molecule Agonists and Allosteric Enhancers of Human TRH Receptor: Primary Screen for Agonists | TRHR cells, calcium flux fluo-8, FDSS agonist mode | actives 0.18% (n = 360,000) | AID 493084, 2011 | activation, % at 2 µM | Thyrotropin-releasing hormone receptor (Homo sapiens), P34981
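In this calcium-flux screen, cells bearing human TRHR are dye-loaded with fluo-8, baselined for 10 cycles, then exposed to library compounds; positive kinetic calcium responses during the agonist phase mark hits, with TRH as control.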
GRP78 ERSR act: qHTS for Inducers of the Endoplasmic Reticulum Stress Response (ERSR) in Human Glioma: qHTS | U87-MG GRP78 promoter luciferase reporter, 16 h | actives 0.02% (n = 420,000) | Potency, µM, most hits filed as activators | AID 602332, 2012; active = well fitted activation curve with a large enough effect; inconclusive = small, poorly fitted or top-dose-only effect; inactive = no such curve, though single readings can be large or run the other way; also: series mostly up to about 76 µM; nearly all actives have a fitted effect of over 35% in size
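Stably transfected U87-MG human glioma cells carrying a GRP78-based luminescent sensor were seeded at 1000 cells/well, pin-dosed with compounds and incubated 16 h. Luciferase reagent was then added, and end-point luminescence was read after 10 min at room temperature.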
D1 antag: Antagonist of Human D 1 Dopamine Receptor: qHTS; D(1A) dopamine receptor (Homo sapiens), P21728; HEK293 TREx D1 cells, calcium flux, dopamine EC80; active compounds read low; activity change, negative = inhibition, % at 10 µM; actives 3.2% (n = 360,000); in the data active = activity change below about -30%
Target sequence (P21728 whole entry, looked up): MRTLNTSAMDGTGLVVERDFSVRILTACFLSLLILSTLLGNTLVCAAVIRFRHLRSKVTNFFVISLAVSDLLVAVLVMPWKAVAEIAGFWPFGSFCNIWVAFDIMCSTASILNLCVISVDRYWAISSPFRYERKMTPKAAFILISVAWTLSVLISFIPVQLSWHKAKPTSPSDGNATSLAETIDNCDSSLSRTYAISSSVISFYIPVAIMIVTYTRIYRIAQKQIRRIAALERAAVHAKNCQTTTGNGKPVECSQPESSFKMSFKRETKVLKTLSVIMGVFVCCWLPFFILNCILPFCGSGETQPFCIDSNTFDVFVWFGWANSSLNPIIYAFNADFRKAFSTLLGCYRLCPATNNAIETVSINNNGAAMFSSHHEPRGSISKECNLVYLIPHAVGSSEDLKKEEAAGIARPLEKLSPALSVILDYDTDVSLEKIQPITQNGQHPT
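Inducible Hek293 Trex D1 cells (tetracycline, overnight, 30 C). Calcium dye 30–90 min RT. Antagonist mode: EC80 dopamine added after 180 s compound read.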
D1 ag: Allosteric Agonists of the Human D1 Dopamine Receptor: qHTS; HEK293 T-REx D1 cells, calcium flux, agonist mode; activation, % at 2 µM; actives 1% (n = 360,000); D(1A) dopamine receptor (Homo sapiens), P21728
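Tetracycline-induced HEK293 TREx D1 cells, force-coupled to calcium signalling, were dye-loaded with a no-wash calcium kit. Compound was pin-added after a 10 s baseline. Fluorescence was read kinetically at 1 cycle/s for 180 s, with calcium rises flagged as agonism.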
TRHR enhancer: qHTS for Small Molecule Agonists and Allosteric Enhancers of Human TRH Receptor: Primary Screen for Enhancers | Thyrotropin-releasing hormone receptor (Homo sapiens), P34981 | TRHR cells, fluo-8 calcium fluorescence, EC20 TRH enhancement | enhancement, % at 2 µM | actives 0.66% (n = 360,000); in the data active = enhancement above about 30%
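TRHR-expressing cells loaded with fluo-8 calcium dye were read kinetically (ex 480/em 530) during compound addition, then stimulated with an EC20 of TRH (10 nM final). Enhancement of the Gq-mediated intracellular calcium response was scored.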
D1 PAM: Potentiators of Human D1 Dopamine Receptor: qHTS. D(1A) dopamine receptor (Homo sapiens), P21728. HEK293 TREx D1 cells, calcium flux, dopamine EC20 potentiation. potentiation, % at 10 µM. actives 0.036% (n = 360,000). AID 504651, 2011; in the data active = potentiation above about 30%
Large screens that a line does not name were inactive; ! = a repeat was not active. Most compounds without a hit are left out; they make up all but 4% or so of the library. Rule as the data show it, unless noted: active = activation above about 30%; inactive = the rest.

CCCCOc1ccc(-c2cc(C(F)(F)F)c(C#N)c(SCC(=O)O)n2)cc1	D1 ag 68
C#CCOCCOCCOCCNc1nc(N2CCN(C(=O)Cn3cc(CC(C)O)nn3)CC2)nc(N2CCN(C(=O)Cn3cc(CC(C)O)nn3)CC2)n1 (stereo not given)	none
CCCOC1CCCN(C(=O)c2cc(COc3c(F)cccc3F)on2)C1 (stereo not given)	none
COc1ccc(C)cc1NC(=O)Cn1c(=O)cc(C)c2c(C)nn(C)c21	D1 antag -31 (no result: GRP78 ERSR act)
CC12CCC(=O)N1C(C(=O)N1CCN(c3ccccc3)CC1)CS2 (stereo not given)	none
Cc1cc(Cl)ccc1NC(=S)NCc1ccccc1Cl	D1 antag -32
Cn1c(N)c(C(=O)N/N=C/c2ccccc2)sc1=S	TRHR enhancer 36
C/C(=N\Nc1ccc(S(=O)(=O)Nc2ccccc2)cc1[N+](=O)[O-])c1ccncc1	D1 antag -32 (no result: GRP78 ERSR act)
COc1ccccc1NC(=O)Cc1c(C(=O)O)[nH]c2ccc(Cl)cc12	D1 ag 31
CCOc1ccc(NC(=O)Nc2cc(C(C)C)c(O)cc2C)cc1	D1 antag -47
CCOc1ccccc1-c1nnc(SCc2ccc(Cl)cc2)o1	D1 ag 61.5
CC1CC(Nc2ccccc2)c2ccccc2N1C(=O)c1ccco1 (stereo not given)	none
COc1ccc(NC(=O)CCC(=O)N2CCC(c3ccccc3)=N2)cc1S(=O)(=O)N1CCCCC1	none (no result: TRHR ag, D1 antag, D1 ag, TRHR enhancer, D1 PAM)
CCN(Cc1ccccc1)S(=O)(=O)c1cn(C)cn1	none
COc1ccc(-c2cc(C(F)F)n3ncc(C(=O)Nc4cc(C)on4)c3n2)cc1	D1 antag -38.2
CC12CCC(=O)N1C(C(=O)Nc1ccccc1F)CS2 (stereo not given)	none
COc1ccc(NC(=O)CN2CCCN(S(=O)(=O)c3ccc(Br)cc3)CC2)c(OC)c1	none
CCOCCCNCc1cc(Cl)cc(Cl)c1OCC	none (no result: D1 antag)
Cc1ccc(Cc2cnc(NC(=O)c3ccco3)s2)cc1	none (no result: D1 antag)
COc1cccc(-c2ccc(NC(=O)C3CCCN(CCCn4cccn4)C3)cc2)c1 (stereo not given)	D1 ag 38
Cc1ccc(S(=O)(=O)c2c(N)n(CCN3CCOCC3)c3nc4ccccc4nc23)cc1C	none
C#CCOCCOCCOCCNc1nc(N2CCN(C(=O)CCCCCCCCCCNC(=O)[C@@H](CCC(=O)O)n3cc(CCCCCN)nn3)CC2)nc(N2CCN(C(=O)CCCCCCCCCCNC(=O)[C@H](CCCCN)n3cc(C[C@@H](C)CC)nn3)CC2)n1	D1 ag 65.3, D1 PAM 44.1
CCCCNC(=O)[C@@H]1CC=C[C@@H]2CCN(Cc3ccc(OC)c(OC)c3)C(=O)[C@@H]21	none (no result: TRHR ag, D1 antag, D1 ag, TRHR enhancer, D1 PAM)
O=C(COC(=O)c1ccc(S(=O)(=O)N2CCCC2)cc1)NCc1ccc(F)cc1	none
Cc1ccc(-c2cc(Cc3ccc(F)cc3)c(=O)[nH]n2)cc1	D1 antag -47
CCc1ccc(S(=O)(=O)Nc2ccc3oc(C)c(C(=O)OCCOC)c3c2)cc1	D1 antag -43
COc1ccc(C2C(C(=O)N3CCC(C)CC3)c3ccccc3C(=O)N2C)cc1 (stereo not given)	none
CCc1ccc(/C=N/NC(=O)c2nnn(-c3nonc3N)c2C(C)C)cc1	D1 ag 142, TRHR enhancer 41
CCOC(=O)/C(=C\c1ccc([N+](=O)[O-])o1)NC(=O)c1ccccc1	D1 antag -36
COc1ccccc1CNC(=O)OCc1nccnc1C(=O)Nc1ccc(Br)cn1	D1 antag -35.4
O=C(CN(Cc1ccc2c(c1)OCO2)C(=O)CNS(=O)(=O)c1ccccc1)NCc1ccco1	none
CC[C@@H](C)[C@@H](CO[C@@H](Cc1ccccc1)C(=O)N[C@@H](CCS(C)(=O)=O)C(=O)OC(C)C)NC[C@@H](N)CS	none (no result: TRHR ag, D1 antag, D1 ag, TRHR enhancer, D1 PAM)
CCOc1ccc(S(=O)(=O)N2CCN(C)CC2)c(C)c1C	D1 antag -50
C=C(C(=O)Nc1ccccc1)c1ccc(C)cc1	D1 antag -49
C=CCOC(=O)C1=C(C)NC(SCC(N)=O)=C(C#N)C1c1cccs1 (stereo not given)	D1 antag -45
CCCC(=O)Nc1ccc(C(=O)NCCc2ccc(F)cc2)cc1	TRHR enhancer 34.1
CCOC(=O)CNC(=O)Cn1cnc2c(cnn2-c2ccc(C)cc2)c1=O	none
Cc1ccc2[nH]c(=O)c3cc(C(=O)N(CCCOC(C)C)Cc4ccco4)sc3c2c1	TRHR enhancer 42!
CC(=O)SC[C@@H](C)C(=O)N1CCC[C@H]1C(=O)N[C@@H](Cc1ccccc1)C(=O)O	none (no result: TRHR ag, D1 antag, D1 ag, TRHR enhancer, D1 PAM)
Cc1ccc(-n2ncc3c2CCCC3NC(=O)CSc2ccccn2)cc1C (stereo not given)	none
N=C1C(c2nc3ccccc3[nH]2)=C(O)CN1C1CCCCC1	none
CN(C)c1ccc(/C=C(/NC(=O)c2ccccc2)C(=O)NCCCn2ccnc2)cc1	D1 ag 34
Cc1ccc(-c2ccc(/C=N/n3cnnc3)o2)cc1Cl	none
O=C(O)C1CCCCN1C(=O)c1ccc(S(=O)(=O)N2CCCCCC2)cc1 (stereo not given)	none
Cc1nc2nncn2c(NCc2ccc(Cl)cc2)c1C	D1 antag -34
COc1ccc2cc3c(N)c(C(=O)NCc4ccco4)sc3nc2c1	TRHR enhancer 51
C=CCOc1cccc(C2/C(=C(\O)c3ccc(F)cc3)C(=O)C(=O)N2CCN(C)C)c1 (stereo not given)	D1 antag -53
Cc1ccc(C)c(-c2ccc(C(=O)O)o2)c1	none (no result: TRHR ag, D1 antag, D1 ag, TRHR enhancer, D1 PAM)
CCc1ccc(-n2c(=O)c3c4c(sc3n(CC(=O)N3CCC(C)CC3)c2=O)CCC4)cc1	none
CCCCSc1nc2c(c(C(F)(F)F)c1C#N)CCC2	none
Cc1cc(-c2n[nH]c(=S)n2/N=C/c2ccc(C)o2)n[nH]1	TRHR enhancer 40
O=C(NCCc1ccc(Cl)cc1)c1cc(-c2ccccc2)n[nH]1	D1 antag -31
Cn1c(SCC2CCCO2)nnc1C1CCN(Cc2ccco2)CC1 (stereo not given)	none (no result: TRHR ag, D1 antag, D1 ag, TRHR enhancer, D1 PAM)
CO[C@H]1[C@H](NC(=O)c2ccsc2)c2ccccc2C12CCN(Cc1cccc3ncccc13)CC2	none (no result: TRHR ag, D1 antag, D1 ag, TRHR enhancer, D1 PAM)
COc1cccc(/C=c2/[nH]c(=O)/c(=C\c3cccc(OC)c3OC)[nH]c2=O)c1OC	none (no result: TRHR ag, D1 antag, D1 ag, TRHR enhancer, D1 PAM)
COc1cc(Cn2ncc3c4sc(C)cc4n(C)c3c2=O)cc(OC)c1	none (no result: GRP78 ERSR act)
COc1ccccc1CN1CCC2(CC1)c1ccccc1[C@@H](NC(=O)c1ccco1)[C@@H]2OC	none (no result: TRHR ag, D1 antag, D1 ag, TRHR enhancer, D1 PAM)
O=C(CSc1ncc(-c2ccccc2)nn1)NCc1ccco1	none
